# From PubChem BioAssay (NCATS)
# Results filed as inconclusive are left out. Entries that show only a call come without a potency. The source made the active and inactive calls. The call rests on the fitted dose curve; in most records, active means well fitted inhibition curve with a large enough effect; inconclusive means small, poorly fitted or top-dose-only effect; inactive means flat fitted curve, though single readings scatter.
# Assays:
# Experiment in all cases: qHTS profiling for inhibitors of Plasmodium falciparum proliferation (AID 504749); further: nearly all actives have a fitted effect of over 60% in size
# Conditions in all cases: P. falciparum in erythrocytes, SYBR Green DNA, 72 h; series mostly up to 28.7 µM
# CP191 = test system: CP191
# Summary of the method: (§1)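 Quantitative HTS: compounds pinned into medium, infected erythrocytes added (0.3% parasitemia, 2.5% hematocrit), 72 h culture at 37 C under 5% CO2. Saponin/Triton lysis with SYBR Green I, overnight RT, then fluorescence read.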
# CP192 = test system: CP192
# Summary of the method: as §1
# CP194 = test system: CP194
# Summary of the method: as §1
# CP201 = test system: CP201
# Summary of the method: as §1
# CP203 = test system: CP203
# Summary of the method: as §1
# CP215 = test system: CP215
# Summary of the method: as §1
# CP217 = test system: CP217
# Summary of the method: as §1
# CP237 = test system: CP237
# Summary of the method: as §1
# CP238 = test system: CP238
# Summary of the method: as §1
# CP252 = test system: CP252
# Summary of the method: as §1
# CP256 = test system: CP256
# Summary of the method: as §1
# CP260 = test system: CP260
# Summary of the method: as §1
# CP265 = test system: CP265
# Summary of the method: as §1
# CP266 = test system: CP266
# Summary of the method: as §1
# CP268 = test system: CP268
# Summary of the method: as §1
# CP269 = test system: CP269
# Summary of the method: as §1
# CP211 = test system: CP211
# Summary of the method: as §1
# CP247 = test system: CP247
# Summary of the method: as §1
# CP250 = test system: CP250
# Summary of the method: as §1
# CP262 = test system: CP262
# Summary of the method: as §1
# Potency means the concentration at half of the fitted maximal effect.
Compound,Potency (CP191),Potency (CP192),Potency (CP194),Potency (CP201),Potency (CP203),Potency (CP215),Potency (CP217),Potency (CP237),Potency (CP238),Potency (CP252),Potency (CP256),Potency (CP260),Potency (CP265),Potency (CP266),Potency (CP268),Potency (CP269),Potency (CP211),Potency (CP247),Potency (CP250),Potency (CP262)
CC[N+](C)(CC)CCOC(=O)C(O)(c1ccccc1)C1CCCCC1 (stereo unspecified),inactive,inactive,inactive,inactive,inactive,inactive,inactive,inactive,inactive,inactive,inactive,inactive,inactive,inactive,inactive,inactive,–,–,–,–
CCOCCn1c(N2CCCN(C)CC2)nc2ccccc21,inactive,inactive,–,inactive,–,inactive,inactive,11.2 µM (active),inactive,inactive,inactive,inactive,–,–,–,inactive,inactive,inactive,inactive,inactive
CNCCc1ccccn1,inactive,inactive,inactive,–,inactive,inactive,inactive,inactive,inactive,inactive,inactive,inactive,inactive,inactive,inactive,inactive,inactive,inactive,inactive,inactive
CCN(CC)CCOC(=O)C1(c2ccccc2)CCCC1,inactive,inactive,–,–,10.7 µM (active),–,inactive,2.82 µM (active),inactive,inactive,inactive,–,inactive,–,–,–,–,–,inactive,inactive
CCCCCN=C(N)N/N=C/c1c[nH]c2ccc(OC)cc12,7.94 µM (active),inactive,–,–,–,–,–,5.01 µM (active),–,–,–,5.01 µM (active),4.47 µM (active),–,–,13.5 µM (active),–,–,–,inactive
Cc1ncc(CO)c(C=O)c1O,inactive,–,–,–,–,–,inactive,inactive,inactive,inactive,inactive,inactive,inactive,–,–,–,–,inactive,inactive,–
CCCCc1cc2ccccc2c(OCCN(C)C)n1,inactive,inactive,inactive,inactive,inactive,–,inactive,–,inactive,inactive,inactive,inactive,inactive,inactive,inactive,inactive,inactive,inactive,inactive,inactive
CN1CCN(C2=Nc3cc(F)ccc3Cc3ccccc32)CC1,inactive,inactive,–,inactive,inactive,inactive,inactive,7.08 µM (active),inactive,inactive,–,inactive,–,–,inactive,inactive,inactive,–,inactive,inactive
O=C(NC1CCN(CCc2c[nH]c3ccccc23)CC1)c1ccccc1,8.91 µM (active),inactive,inactive,inactive,–,inactive,inactive,inactive,inactive,inactive,inactive,inactive,inactive,inactive,inactive,inactive,inactive,inactive,inactive,inactive
O=C1C(=O)c2ccccc2C(O)=C1C1CCC(c2ccc(Cl)cc2)CC1 (stereo unspecified),0.0028 µM (active),0.0051 µM (active),0.0057 µM (active),0.0064 µM (active),0.0064 µM (active),–,0.0014 µM (active),0.0011 µM (active),0.005 µM (active),0.0032 µM (active),0.0016 µM (active),0.0008 µM (active),0.0006 µM (active),0.0064 µM (active),0.0057 µM (active),0.0051 µM (active),0.0057 µM (active),0.0022 µM (active),0.0028 µM (active),–
CC(=O)OCC(=O)[C@H]1CC[C@H]2[C@@H]3CCC4=CC(=O)CC[C@]4(C)[C@H]3CC[C@]12C,inactive,inactive,inactive,inactive,inactive,–,inactive,–,inactive,inactive,inactive,inactive,inactive,inactive,inactive,inactive,inactive,inactive,inactive,inactive
CN1CCN(c2cc3c(cc2F)c(=O)c(C(=O)O)cn3-c2ccc(F)cc2)CC1,inactive,inactive,–,inactive,inactive,–,inactive,–,inactive,inactive,inactive,–,inactive,–,–,inactive,inactive,inactive,inactive,–
CC(=O)NC(=O)c1ccccc1O,inactive,inactive,inactive,inactive,inactive,inactive,inactive,inactive,inactive,inactive,inactive,inactive,inactive,inactive,inactive,inactive,–,inactive,inactive,inactive
O=S(c1cc(Cl)cc(Cl)c1O)c1cc(Cl)cc(Cl)c1O,17.8 µM (active),–,–,–,–,–,–,7.08 µM (active),–,–,–,–,–,–,–,–,–,–,28.2 µM (active),–
COc1ccc(CN(CCN(C)C)c2ncccn2)cc1,inactive,inactive,inactive,inactive,–,inactive,inactive,7.08 µM (active),inactive,inactive,inactive,inactive,inactive,–,inactive,inactive,inactive,inactive,inactive,inactive
NS(=O)(=O)c1cc(C(=O)O)cc(N2CCCC2)c1Oc1ccccc1,inactive,inactive,inactive,inactive,–,inactive,inactive,inactive,inactive,inactive,inactive,inactive,inactive,–,inactive,inactive,inactive,inactive,inactive,inactive

Compound,Potency (CP191),Potency (CP192),Potency (CP194),Potency (CP201),Potency (CP203),Potency (CP215),Potency (CP217),Potency (CP237),Potency (CP238),Potency (CP252),Potency (CP256),Potency (CP260),Potency (CP265),Potency (CP266),Potency (CP268),Potency (CP269),Potency (CP211),Potency (CP247),Potency (CP250),Potency (CP262)
NC(=O)C1(N2CCCCC2)CCN(CCCC(=O)c2ccc(F)cc2)CC1,inactive,inactive,–,inactive,inactive,inactive,inactive,–,inactive,inactive,inactive,–,–,inactive,inactive,inactive,inactive,–,inactive,inactive
CC(=O)NO,inactive,inactive,inactive,–,inactive,inactive,inactive,inactive,inactive,inactive,inactive,inactive,inactive,inactive,inactive,inactive,inactive,inactive,inactive,inactive
CC[C@H](c1ccc(O)cc1)[C@@H](CC)c1ccc(O)cc1,inactive,inactive,inactive,inactive,inactive,inactive,inactive,inactive,inactive,inactive,inactive,inactive,inactive,inactive,inactive,inactive,–,inactive,inactive,inactive
CC(C)NCC(O)c1ccc2ccccc2c1 (stereo unspecified),11.2 µM (active),–,10.7 µM (active),inactive,12 µM (active),10.7 µM (active),8.91 µM (active),4.47 µM (active),10 µM (active),11.2 µM (active),–,6.31 µM (active),10 µM (active),inactive,–,–,–,7.94 µM (active),–,–
CCN(CC)CCOc1ccccc1C(=O)CCc1ccccc1,inactive,inactive,–,–,–,–,–,–,–,–,–,inactive,–,–,–,inactive,–,–,inactive,inactive
CC(C)(C)NC[C@H](O)COc1nsnc1N1CCOCC1,7.08 µM (active),–,–,inactive,–,–,–,5.01 µM (active),–,–,–,7.94 µM (active),6.31 µM (active),inactive,–,15.1 µM (active),–,–,–,inactive
CN1CCC(OC(c2ccccc2)c2ccccc2)CC1,inactive,inactive,–,inactive,–,–,–,–,–,–,–,3.98 µM (active),3.55 µM (active),inactive,–,–,–,–,inactive,–
OC(C#CCN1CCCC1)(c1ccccc1)c1ccccc1,inactive,–,–,inactive,15.1 µM (active),–,–,5.01 µM (active),–,–,–,8.91 µM (active),–,inactive,–,–,–,–,–,–
CCCN(CCc1cccs1)[C@H]1CCc2c(O)cccc2C1,10 µM (active),–,13.5 µM (active),–,6.75 µM (active),15.1 µM (active),11.2 µM (active),3.16 µM (active),10 µM (active),11.2 µM (active),–,12.6 µM (active),11.2 µM (active),–,10.7 µM (active),15.1 µM (active),10.7 µM (active),8.91 µM (active),–,–
C#C[C@]1(O)CC[C@H]2[C@@H]3CCc4cc(OC)ccc4[C@H]3CC[C@@]21C,inactive,inactive,inactive,inactive,–,inactive,inactive,inactive,inactive,inactive,inactive,inactive,inactive,inactive,inactive,inactive,inactive,inactive,inactive,inactive
Cc1cc(NS(=O)(=O)c2ccc(N)cc2)nc(C)n1,inactive,inactive,inactive,inactive,inactive,inactive,inactive,inactive,inactive,inactive,inactive,inactive,inactive,inactive,inactive,inactive,–,inactive,inactive,inactive
NCc1ccccc1Sc1ccccc1CO,inactive,inactive,–,inactive,–,inactive,inactive,8.91 µM (active),inactive,inactive,–,inactive,inactive,inactive,–,inactive,inactive,inactive,inactive,–
CCC(C(=O)OCCOCCN(CC)CC)c1ccccc1 (stereo unspecified),inactive,inactive,–,inactive,–,inactive,inactive,11.2 µM (active),inactive,inactive,inactive,inactive,–,inactive,inactive,inactive,inactive,inactive,inactive,inactive
CCOC(=O)C(C#N)=C(c1ccccc1)c1ccccc1,inactive,–,inactive,inactive,inactive,inactive,inactive,inactive,inactive,inactive,inactive,inactive,inactive,inactive,inactive,inactive,inactive,inactive,inactive,inactive
COc1cc([C@H]2Oc3cc([C@H]4Oc5cc(O)cc(O)c5C(=O)[C@@H]4O)ccc3O[C@@H]2CO)ccc1O,inactive,inactive,–,inactive,inactive,inactive,inactive,inactive,inactive,inactive,inactive,inactive,inactive,inactive,inactive,inactive,inactive,–,inactive,inactive
